An excerpt weighted towards active compounds, which were near 0.69% of everything screened.
a7 integrin act: activators of alpha7 integrin expression for muscular dystrophy. alpha7betagal myoblasts, beta-gal FDG fluorescence, 48 h. Potency, µM (series often up to 38.3 µM), without a hit: top-dose activation, usual class: activators. actives 0.064% (n = 350,000). AID 624291;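 further: potency means the concentration at half of the fitted maximal effect; 100% = response of the positive control SU9516; nearly all actives have a fitted effect of over 60% in size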
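Alpha7betagal+/- myoblasts (passage 13) were plated 16-24 hr, then exposed to compounds (1:260 dilution of DMSO stock) for 48 hours at 37C. After MPER lysis, β-galactosidase reporter activity was read as FDG fluorescence (ex 480/em 540) after 30 minutes.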
PKM2 activator: increases activity of human pyruvate kinase M2. Potency, µM (series often up to 57.5 µM), without a hit: at the highest dose activation, most hits filed as activators. purified PKM2, Kinase-Glo ATP luminescence, activation; response scale: 0% is enzyme alone, no compound. AID 1631. actives 0.34% (n = 260,000); further: potency means the concentration at half of the fitted maximal effect; on the % scale 0 is the no-effect control and ±100 the full control effect; nearly all actives have a fitted effect of over 55% in size
Target sequence (P14618 whole entry, looked up): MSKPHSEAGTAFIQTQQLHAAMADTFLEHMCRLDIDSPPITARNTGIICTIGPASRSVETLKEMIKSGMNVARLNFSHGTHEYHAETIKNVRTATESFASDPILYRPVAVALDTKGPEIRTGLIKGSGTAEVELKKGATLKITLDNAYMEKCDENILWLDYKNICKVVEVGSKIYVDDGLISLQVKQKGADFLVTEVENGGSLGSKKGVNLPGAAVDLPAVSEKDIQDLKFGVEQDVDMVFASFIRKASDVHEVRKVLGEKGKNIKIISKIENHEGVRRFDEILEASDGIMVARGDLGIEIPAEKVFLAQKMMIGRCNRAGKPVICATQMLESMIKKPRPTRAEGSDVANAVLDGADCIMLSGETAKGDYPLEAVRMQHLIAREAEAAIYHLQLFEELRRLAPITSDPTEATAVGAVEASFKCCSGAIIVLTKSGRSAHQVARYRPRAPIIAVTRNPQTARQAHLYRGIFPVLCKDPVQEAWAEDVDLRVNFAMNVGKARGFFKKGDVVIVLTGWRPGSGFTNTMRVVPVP
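Purified hPK-M2 (>95% pure) converted ADP (0.1 mM final) to ATP with 0.5 mM PEP in 50 mM imidazole pH7.2, KCl, MgCl2, Tween 20, BSA; 1 h at room temperature. ATP detected by Kinase-Glo luminescence.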
A-T KAP1 phos: candidate therapy for ataxia-telangiectasia; F2112 A-T fibroblasts, KAP-1 phosphorylation AlphaLISA; neocarzinostatin DNA damage 30 min before lysis; Potency, µM (titrated, usually from 57.5 µM), for the others: top-dose activation, most hits filed as activators; actives 0.19% (n = 320,000); AID 485349; further: potency means the concentration at half of the fitted maximal effect; % of control where 0% means no effect; nearly all actives have a fitted effect of over 45% in size
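ATM-like activity read as KAP-1 phosphorylation via AlphaLISA donor/acceptor antibody pairs after lysis and 6 hr at 25C. Cells were ATM-null patient fibroblasts (F2112, hTERT), dosed 60 min, then exposed to the DSB inducer NCS for 30 min.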
TCR act: T cell receptor activation. 330,000 tested, under 10 active. primary human leukocytes, anti-CD3, IL-2 HTRF, 48 h. Potency, µM (titrated, usually from 9.22 µM), for the others: at the top dose activation of IL-2 secretion, hits mostly activators. AID 504894; further: % of control where 0% means no effect
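1) Mix primary human leukocytes, a-CD3 beads and compound. 2) Incubate 48 hr. 3) Add HTRF IL-2 reagents (a-IL-2-K, a-IL-2-d2).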
IL2 activator: IL-2 activation | IL-2 activation reporter assay, cell-based qHTS; stimulated with anti-CD3/CD4/CD28 beads; in transgenic mouse T cells | actives 0.065% (n = 360,000) | activation, % (series mostly up to about 46 µM); in the data active means activation above about 50%; inconclusive means mostly about 30% to 49%; further: 0% is about no effect
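Unstimulated transgenic mouse T cells; 60-min compound exposure; bead-based TCR/CD4/CD28 stimulation; 18 h culture, 37 degrees C; dual fluorescence (EGFP, DsRed) plate cytometry.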
Tb PFK block: blocks T. brucei phosphofructokinase. O15648. T. brucei PFK, ADP-Glo luminescence. Potency, µM (series often up to 57.5 µM), for the others: at the highest dose activity, negative = inhibition, most hits filed as inhibitors. actives 0.17% (n = 330,000);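 further: potency means the concentration at half of the fitted maximal effect; 0% = uninhibited 1x PFK enzyme wells and -100% = no-enzyme wells; nearly all actives have a fitted effect of over 60% in size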
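Compounds were pin-transferred as a titration series up to 57 uM into substrate buffer (0.5 mM F6P, 0.1 mM ATP, pH 8.0), then 1.25 nM PFK was added and reactions ran 45 min before ADP-Glo detection.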
* marks the source's active call; other numbers are inactive results; ? = inconclusive; / = no result given; [ ] = remark or other dose. Unless noted, the call rests on the fitted dose curve; in most records, active means well fitted curve in the direction sought with a large enough effect; inconclusive means small, poorly fitted or top-dose-only effect, or another doubt; inactive means no such curve, though single readings can be large; an effect the other way counts as inactive or inconclusive.

SMILES | a7 integrin act | PKM2 activator | A-T KAP1 phos | TCR act | IL2 activator | Tb PFK block
CCCC/C=C/C(NC(=O)c1cccs1)c1ccccc1 (configuration not stated) | / | 3.6% | / | / | / | /
CCCCN(c1nc2ccccc2nc1Cl)S(=O)(=O)c1ccc(C)cc1 | -10.4% | / | 10µM* | -1.9% | 7.3 | -17.2%
CCc1nnc(NC(=O)c2ccc(S(=O)(=O)NCC(C)C)cc2)s1 | 12.6µM* | 2.3% | -7.5% | 3.8% | -2.7 | -4.5%
COC(=O)[C@@H]1C[C@@]2(O)[C@H](O)[C@H](O)[C@H](O)C[C@H]2N1Cc1ccc(N2CCN(C)CC2)cc1 | / | 0.5% | / | / | / | /
COC(=O)[C@@H]1C[C@@H]2CC[C@@H](O)C[C@@H]2N1Cc1ccc(C)s1 | / | 4.2% | / | / | / | /
OCC[n+]1ccc(/C=C/c2c[nH]c3ccccc23)cc1 | -33.9% | -13.1% | 12.5% | 3.3% | 94.5* | -1.1%
O=C(Nc1ccccc1Oc1ccccc1)c1cccs1 | -10.4% | / | 3.55µM* | 4.2% | -1.7 | 1.5%
COc1ccc(CNC(=O)c2cc3c(=O)n4ccccc4nc3n(Cc3cccnc3)c2=N)cc1 | -31.5%[7.66 µM] | -6.9% | 2.5% | -36.5% | 94.5* | -4.9%
CCCCCCCCOc1ccc(C2CC(=O)NC2=O)cc1 (configuration not stated) | -13.7% | -0.3% | 5.3% | / | -0.5 | -5.1%
CCCN1CC=C2C(C#N)=C(N)C(C#N)(C#N)C(c3cccc(OC)c3OC)C2C1 (configuration not stated) | -7.9% | -7.8% | 16.8% | -3.7% | -0.5 | -4.5%
Cc1cc(N2CCN(S(=O)(=O)c3ccc4c(c3)OCCO4)CC2)n2ncnc2n1 | 18.7% | 25.1µM* | / | 7.5% | -1.1 | /
Cc1ccc(S(=O)(=O)N2CCN(C(=O)CCn3nc(C)c(C)c3C)CC2)cc1 | 30.2% | 14.1µM* | -6.5% | 1.4% | 6.6 | -1.0%
N#Cc1cc(-c2ccccc2)nc(N2CCNCC2)n1 | 19.5% | -1.7% | 31.6µM* | -3.2% | -0.2 | 2.9%
CN1CCC(NC(=O)c2cc(-c3cccc(Br)c3)nc3ccccc23)CC1 | -53.4% | -1.9% | 5.8% | -8.6% | -3.7 | 1.6%
COC(=O)Cn1c(C(=O)N2CCCC2)cc2c1C[C@H]1CN(C(=O)c3ccccc3)[C@@](Cc3ccccc3)(C(=O)OC)[C@@H]21 | / | 1.3% | / | / | / | /
CN(c1ccc(C(=O)NCc2ccc3c(c2)OCO3)cc1)S(=O)(=O)c1ccccc1 | 36.7% | 15.8µM* | -1.2% | 3.8% | 7.6 | 2.8%
CC1(C)Cc2c(c(N3CCOCC3)nc3sc(-c4ccc(C(=O)O)o4)c(N)c23)CO1 | 6.2% | -9.6% | 11.9% | -5.5%[46.1 µM] | 0.6 | -13.7%
Cc1ccc(Cn2cccc(-c3nc4ccccc4s3)c2=O)cc1 | 5.0% | -5.1% | 28.2µM* | -2.9% | -1.2 | -0.8%
COc1cc(/C=C2/C(=N)N3C(SC)=NSC3=NC2=O)ccc1OC(=O)c1ccco1 | 3.98µM* | 2.6% | -4.6% | -0.7% | 2.9 | 6.2%
Oc1ccc(COC2CCCC2)c2cccnc12 | / | / | -4.8% | / | / | -0.7%
FC(F)(F)c1cccc(-n2cccc2/C=N/n2cnnc2)c1 | -8.5% | 20µM* | 5.4% | -1.4% | 0.1 | 1.7%
COCCNS(=O)(=O)c1ccc2c(c1)Cc1cc(S(=O)(=O)NCCOC)ccc1-2 | 4.9% | 26.4% | 1.1% | / | -0.8 | 0.0%
CN(C)c1ccc(CNC(=O)[C@@]2(C)C=C[C@@H](Cc3ccccc3)N2C)cc1 | / | -2.9% | / | / | / | /
CCCCc1nc2c(c3c1C[C@H](C)OC3)CN(C(=O)Nc1cccc(C#N)c1)CC2 | / | 0.4%[11.5 µM] | / | / | / | /
CNC(=S)N(CCc1c(C)[nH]c2ccc(Cl)cc12)Cc1cccnc1 | -35.1% | / | 0.891µM* | -0.9% | -0.8 | 0.9%
SMILES | a7 integrin act | PKM2 activator | A-T KAP1 phos | TCR act | IL2 activator | Tb PFK block
Nc1nc(NCCO)nc(N2CCCCCC2)c1[N+](=O)[O-] | 1.6% | / | -17.1% | -0.7% | 0.3 | 2.2%
Cc1ccc(OC(=O)c2ccc3nc(C)sc3c2)cc1 | ? | 5.3% | -3.0% | 3.5% | 393.6* | 1.7%
Cn1c(SCc2cccnc2)nc2c(c1=O)SCC2 | -15.8% | 28.2µM* | 8.6% | / | 0.5 | -25.8%
Cc1ccc(C)c(NC(=O)CSc2nc(C)cc(C)c2C#N)c1 | -2.3% | 3.1% | -0.9% | -0.2%[46.1 µM] | -0.2 | -1.5%
C=CCNC(=O)N1CCc2nc(CCCC)c3c(c2C1)CO[C@@H](C)C3 | / | 4.4%[11.5 µM] | / | / | / | /
Cc1ccc(CNC(=O)C2CC(c3cccc(F)c3)=NO2)cc1 (configuration not stated) | -6.2% | 9.4% | 25.1µM* | -1.1% | -0.3 | 2.5%
O=C(O)CCCCCN1C(=O)/C(=C\c2ccc(-c3ccc(Cl)cc3)o2)SC1=S | -16.4% | 31.6µM* | -19.7% | 12.9% | -2.4 | -1.7%
COc1ccc(/C=C(\NC(=O)c2ccc(C)cc2)C(=O)Nc2ccc(C(=O)O)cc2)cc1 | 11.2µM* | / | -5.5% | 2.1% | -4.9 | 0.0%
COc1ccc2nc(C)cc(NCc3ccc(F)cc3)c2c1 | -60.9% | 5.1% | -4.8% | -0.8% | 65.3* | 1.4%
COc1ccc(-n2c(C)c(C(C)=O)c3cc(OC(C)=O)ccc32)cc1 | 10µM* | 8.1% | -2.9% | / | 1.8 | -3.8%
COc1ccccc1Cn1c(=S)[nH]c2cc(C(=O)N3CCN(c4ccccc4OC)CC3)ccc2c1=O | 9.4% | / | -1.0% | 0.5% | 0.8 | -5.7%
CCCCCCCCCCCCCCCC(=O)OC(CO)CO | / | 2.4% | / | / | / | /
O=C(CN1C(=O)c2cccc([N+](=O)[O-])c2C1=O)OCC(=O)N1CCCCC1 | 3.3% | / | -3.9% | -7.2% | -0.4 | 0.0%
COc1ccc(C2CC(c3ccccc3)=NN2c2ccc(S(N)(=O)=O)cc2)cc1OC (configuration not stated) | 0.0% | -10.3% | 28.8% | -1.4% | -3.2 | -0.2%
COc1cc(CN2CCNC(=O)C2CC(=O)N2CCCCO2)cc(OC)c1 (configuration not stated) | 0.0% | 8.4% | 19.0% | -6.1% | -2.9 | 4.3%
COc1cc(C(=O)O)c2ccccc2n1 | 0.2% | -3.2% | 3.6% | -3.3% | 0.1 | -1.0%
COc1ccc([C@]23Cc4ccccc4C(O2)C2=C(CC(C)(C)CC2=O)O3)cc1 | / | ? | -0.3%[11.5 µM] | / | / | 0.4%[11.5 µM]

Assay outcomes (PubChem)
